ATXN viability: Viability Counterscreen for Primary qHTS for Inhibitors of ATXN expression; S2 cells (HEK-293 line with an ATXN2-luciferase reporter) viability, CellTiter-Fluor protease fluorescence, 24 h; Potency, µM (top dose mostly 56.7 µM), hits mostly cytotoxic; 400,000 compounds, 0.49% hits; AID 651635, 2014; further: nearly all actives have a fitted effect of over 40% in size
IL-1B inflam inh: qHTS for Inhibitors of Inflammasome Signaling: IL-1-beta AlphaLISA Primary Screen | AID 743279, 2014 | THP-1 LPS/ATP IL-1B secretion, AlphaLISA, 16 h; hits give low values | 360,000 compounds, 4.7% hits | activity change, % at 57.5 µM; in the data active means activity change below about -50%; inconclusive means mostly about -30% to -49%
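THP-1 cells pretreated 1 hr with compounds (up to 57.5 uM final), then stimulated with LPS (250 ng/mL final) plus ATP (1.25 mM final); secreted IL-1B measured by AlphaLISA after 16 hr, decreased signal indicating inhibition.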
PINK1 expr mod: A Quantitative High throughput Screen to Identify Chemical Modulators of PINK1 Expression | PINK1 immunofluorescence, high-content cytometry, 24 h | Potency, µM (doses to about 76.6 µM), actives largely listed as activators | 410,000 compounds, 0.2% hits | AID 624263, 2012; active means well fitted activation curve with a large enough effect; inconclusive means small, poorly fitted or top-dose-only effect; cell line not stated here; further: nearly all actives have a fitted effect of over 65% in size
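PINK1 protein, normally rapidly degraded, was detected by immunofluorescence after 24 hour compound treatment of a stable cell line. Titration data (5 concentrations) came from laser-scanning cytometry, with CCCP-treated wells as controls.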
MCF10A rerep: A quantitative high throughput screen for small molecules that induce DNA re-replication in MCF 10a normal breast cells | MCF 10A DNA re-replication, Hoechst nuclear intensity, 48 h | Potency, µM (highest dose often 46.1 µM), hits mostly activators | 350,000 compounds, 2.9% hits | AID 624296, 2012; further: nearly all actives have a fitted effect of over 50% in size
SW480 rereplic: A quantitative high throughput screen for small molecules that induce DNA re-replication in SW480 colon adenocarcinoma cells; SW480 DNA re-replication, Hoechst DNA content imaging, 48 h; Potency, µM (titrated, usually from 46.1 µM), hits mostly activators; AID 624297, 2012; 340,000 compounds, 1.8% hits; further: nearly all actives have a fitted effect of over 55% in size
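Image-based read-out: total Hoechst fluorescence of nuclei (405 nm excitation, 500-530 nm emission), with hits raising the fraction of high-intensity nuclei. SW480 colon cells incubated 48 hr with compounds at 37 C.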
ATXN2 expr inh: Primary qHTS for Inhibitors of ATXN expression; 360,000 compounds, 0.72% hits; AID 1745845, 2022; HEK-293 ATXN2-luciferase reporter, luminescence, 24 h; Potency, µM (series often up to 57 µM), hits mostly inhibitors; further: nearly all actives have a fitted effect of over 55% in size
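qHTS (up to 57 uM final) was run with 24 h compound exposure of reporter cells at 37 °C. Each well was multiplexed: SteadyGlo luminescence measured ATXN2-luciferase expression after a fluorogenic Gly-Phe-AFC viability readout (25 uM final).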
Hits are given with their value; . = inactive; ? = inconclusive; / = no result given; [ ] = remark or other dose. An excerpt weighted towards active compounds, which were near 7.1% of everything screened. Unless noted, the call rests on the fitted dose curve; in most records, active means well fitted curve in the direction sought with a large enough effect; inconclusive means small, poorly fitted or top-dose-only effect, or another doubt; inactive means no such curve, though single readings can be large; an effect the other way counts as inactive or inconclusive.

SMILES | ATXN viability | IL-1B inflam inh | PINK1 expr mod | MCF10A rerep | SW480 rereplic | ATXN2 expr inh
C[C@@H]1CN(Cc2ccc3c(c2)CN(Cc2coc4ccccc4c2=O)CCO3)C[C@H](C)O1 | . | / | . | / | / | /
Cc1ccccc1OCC(=O)NCC(=O)OCC(=O)c1ccc(F)cc1 | / | / | . | / | / | /
Cc1cc(C(F)(F)F)c(C#N)c(SCC(=O)Nc2nc3ccccc3s2)n1 | . | . | ? | ? | / | .
Oc1ccc(Cl)cc1Nc1nc(NCC2CCCO2)c2ccccc2n1 (configuration not stated) | ? | / | . | 23µM | ? | .
CCOC(=O)C1CCCN(CCC(=O)Nc2ccc(Br)cc2)C1 (configuration not stated) | . | -60 | . | . | . | .
Cc1nc2nc(-c3ccccc3)cn2nc1C | / | . | / | . | ? | 16µM
O=[N+]([O-])c1cc(S(=O)(=O)C(F)(F)F)ccc1Sc1nc2ccccc2s1 | ? | -121.1 | . | ? | 13µM | ?
C[C@@H]1C(c2cccc(Cl)c2)=NN(c2ccc(Br)cc2)[C@H]1C(=O)N1CCOC1=O | / | -51 | . | ? | 3.3µM | .
COc1ccc(-c2onc3ccc(Br)cc23)cc1 | . | . | . | . | . | .
CCc1ccc(CN2CCCC(CNS(=O)(=O)c3ccc(OC)cc3)C2)cc1 (configuration not stated) | . | -94 | . | .[9.22 µM] | . | .
CC(=O)Nc1ccc(S(=O)(=O)N(C)C2CCN(C)CC2)cc1 | . | . | . | . | . | .
CCOC(=O)c1ccc(N2C(=O)[C@@H](c3ccccc3)[C@H]2c2ccccc2)cc1 | . | . | . | ? | . | .
CC1C(=O)N(Cc2cn(CCC3OCCCO3)nn2)CCS(=O)(=O)N1Cc1ccc(-c2ccc(F)cc2)cc1 (configuration not stated) | ? | . | . | / | / | ?
COc1ccc(OC)c(NC(=O)C2Cc3ccccc3CN2S(=O)(=O)c2ccc(F)cc2)c1 (configuration not stated) | / | / | . | / | / | /
CCCn1ccc2c(OCC(=O)Nc3ccc(F)cc3F)cccc2c1=O | ? | / | . | / | / | .
Cc1cccc2sc(N(CCN3CCOCC3)C(=O)CCS(=O)(=O)c3ccccc3)nc12 | / | -98 | . | ? | ? | ?
Cc1cc(C)cc(NC(=O)C(=O)NCC(c2cccnc2)N2CCc3ccccc3C2)c1 (configuration not stated) | / | / | . | / | / | /
CCOc1ccc(CCNC(=O)c2cc3sc(CC)cc3n2C)cc1OCC | / | / | . | / | / | /
CSc1nc2ccccc2cc1/C=C(\C#N)c1ccc(Cl)c(Cl)c1 | . | . | . | 7.3µM | ? | .
COc1cc(OC)c(OC)cc1CCC(C)NCCC(c1ccccc1)c1ccccc1 (configuration not stated) | 16µM | -65 | . | ? | . | /
CN(CCOCCOc1ccc(Cl)cc1Br)Cc1ccccc1 | . | -79.8 | . | . | . | .
CCCN(C(=O)CSc1ncnc2sccc12)c1c(N)n(Cc2ccccc2)c(=O)[nH]c1=O | ? | . | . | . | . | .
O=C(Nc1cccc(Cl)c1)OCCOCCOC(=O)Nc1cccc(Cl)c1 | . | . | . | 21µM | . | ?
CC1CCN(S(=O)(=O)c2ccc3c(c2)c(=O)c(C(=O)N2CCN(c4cccc(Cl)c4)CC2)cn3C)CC1 | . | / | . | / | / | .
CCCCc1c(-c2cccc(OC)c2)ncn1CCc1ccccc1OC | / | -95.6 | ? | / | / | 22.4µM
